From PubChem BioAssay AID1476 (National Center for Advancing Translational Sciences (NCATS), 2009)
Out of some 200,000 compounds screened, about 4,500 (2.2%) were called active. Not shown: some 12% with an inconclusive outcome. Only a selection was taken, and actives are over-represented in it overall. A number with no mark means an inactive call. Calls follow the shape of the dose curve; as a rule, active = well fitted inhibition curve with a large enough effect; inconclusive = small, poorly fitted or top-dose-only effect, or effect the other way; inactive = flat fitted curve, though single readings scatter.

Each molecule was assayed against Cruzipain (Trypanosoma cruzi) (UniProt P25779) (assay: qHTS Assay for Promiscuous and Specific Inhibitors of Cruzain (without detergent)). Conditions: purified cruzain, Z-FR-AMC fluorescence, no detergent.
Chain of Cruzipain (Trypanosoma cruzi) (P25779 123-467 limits assumed): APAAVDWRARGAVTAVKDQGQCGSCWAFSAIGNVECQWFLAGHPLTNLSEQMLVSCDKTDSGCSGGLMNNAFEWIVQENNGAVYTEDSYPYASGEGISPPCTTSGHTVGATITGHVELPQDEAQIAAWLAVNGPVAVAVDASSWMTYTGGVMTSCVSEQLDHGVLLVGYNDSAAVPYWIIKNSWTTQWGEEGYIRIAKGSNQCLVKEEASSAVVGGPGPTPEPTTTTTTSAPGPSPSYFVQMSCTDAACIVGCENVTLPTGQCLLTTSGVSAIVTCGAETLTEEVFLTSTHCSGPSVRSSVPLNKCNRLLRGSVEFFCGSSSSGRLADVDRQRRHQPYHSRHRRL
Summary of the method: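 Detergent-free condition (0.00005% Triton X-100) in acetate buffer pH 5.5 with DTT. 1.5 nM enzyme and compound were pre-mixed 15 min, then 2 uM Z-FR-AMC substrate added; reaction progress from fluorescence change between first and third reads (60 s).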
Also: nearly all actives have a fitted effect of over 40% in size.
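For max response, negative = inhibition in this document: plate controls were enzyme without inhibitor for no effect and buffer without enzyme for full effect.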
Potency is read from the fitted curve at half-maximal effect.

SMILES	max response, negative = inhibition	Potency
Cc1cc(NS(=O)(=O)c2ccc(NC(=O)c3ccccc3C)cc2)nc(C)n1	11.3%	
O=C(Nn1c(-c2ccccc2)nc2ccccc2c1=O)c1ccc([N+](=O)[O-])cc1	8.42%	
O=C(CC(NCc1cccnc1)C(=O)O)Nc1ccc(O)cc1 (stereo unspecified)	7.85%	
O=C(Nc1cccc(Cl)c1)c1csnn1	-5.33%	
Cc1n[nH]c(=O)n1-c1ccc(Oc2ccccc2)cc1	4.55%	
Cc1cc(C(=O)CSc2nc(N)cc(=O)[nH]2)c(C)n1CCc1ccc(Cl)cc1		12.6 µM (active)
COC(=O)C(C)Oc1ccc2c(-c3cccc([N+](=O)[O-])c3)cc(=O)oc2c1 (stereo unspecified)	0.187%	
Cc1nn(Cc2ccc(F)cc2)c(C)c1NC(=O)c1cc(CC(C)C)on1	2.49%	
Cn1c(=O)n(C)c2cc(C(=O)Nc3ccc4c(c3)OCO4)ccc21	-14%	
COc1ccccc1-c1nc(C(F)(F)F)c(OC)o1	-2.62%	
Cc1ccc(Cc2nc3ccccc3nc2SCC(=O)Nc2cccc(C(F)(F)F)c2)cc1	-25%	
O=C(Nc1cc2c3c(c1)C1CCCC1CN3CC1CCCC21)c1ccc([N+](=O)[O-])cc1 (stereo unspecified)		25.1 µM (active)
COc1ccc(NC(=O)Cn2c(=O)n(CCC(C)C)c(=O)c3cccnc32)cc1Cl	-5%	
COc1cc(C(CC(=O)NCCC(C)C)N2Cc3ccccc3C2=O)cc(OC)c1OC (stereo unspecified)	2.58%	
Clc1ccccc1SCc1nc2ccccc2[nH]1	-0.47%	
O=c1cc(CO)oc(CN2CCC(Cc3ccccc3)CC2)c1O	-8.62%	
Cc1csc2nc(COC(=O)c3ccccc3NC(=O)c3ccccc3Cl)cc(=O)n12	-1.98%	
CCc1nn(CC(=O)NCC(C)c2ccccc2)c(=O)c2cc3occc3n12 (stereo unspecified)	-11.2%	
COc1ccc(-c2c3c(=O)n(C)c(=O)n(C)c3cn2NC(C)=O)cc1	-4.34%	

SMILES	max response, negative = inhibition	Potency
CCCSc1ncc(Cl)c(C(=O)Nc2sc3c(c2C(=O)NCCOC)CCCC3)n1	-6.84%	
Cc1ccccc1C(=O)NNC(=O)CN1C(=O)c2ccccc2C1=O	-8.81%	
CCCS(=O)(=O)c1ncc(Cl)c(C(=O)Nc2scc(-c3ccccc3)c2C(=O)OCC)n1	-26.6%	
CC(C)Oc1c(Br)cc(Br)cc1/C=N/NC(N)=S		0.158 µM (active)
C=CCN1C(=O)C(O)(CC(=O)c2ccc(Cl)cc2)c2ccccc21 (stereo unspecified)		12.6 µM (active)
COc1ccc(CNC(=O)c2cc3c(=O)[nH]c4ccccc4c3s2)cc1	-0.0351%	
O=C(Cn1ncc2c3ccccc3n(Cc3ccccc3)c2c1=O)NCc1ccccn1	20.3%	
Cc1ccc(C)n1-c1nnc(N2CCC(C(=O)NCc3ccc(F)cc3)CC2)s1	5.22%	
COc1cc(OC)c2c(-c3cccc(-c4cccc(N)c4)c3)cc(=O)oc2c1		11.2 µM (active)
O=C(Nc1ccccc1)c1ccc2c(c1)OCO2	1.37%	
c1ccc(-c2csc(N3CCc4ccccc4C3)n2)cc1		25.1 µM (active)
O=C(Nn1c(SCc2ccc([N+](=O)[O-])cc2)nc2ccccc2c1=O)c1ccc(F)cc1		10 µM (active)
O=C(CSc1nc2ccccc2[nH]1)c1cccs1	-7.22%	
CCOc1ccc(C(=O)c2cn(Cc3ccc(F)cc3)c3ccc(F)cc3c2=O)cc1	3.78%	
Cc1ccc(NC(=O)CSc2nnc3[nH]c(=O)cc(C)n23)cc1Cl	-3.39%	
c1ccc2cc3c(NCCN4CCOCC4)ccnc3cc2c1		25.1 µM (active)
COc1c(Cl)cc(Cl)cc1C(=O)Nc1cccc2cccnc12	-4.23%	
O=C(c1ccc(CN2CCOCC2)cc1)N1CCN(c2ccccc2F)CC1	-4.12%	
Cc1ccc(Oc2ccc3c(c2)C(=O)N(c2cccc4cccnc24)C3=O)cc1		25.1 µM (active)

SMILES	max response, negative = inhibition	Potency
COc1ccc(NC(=O)CN2C(=O)COc3ccc(S(=O)(=O)N4CCOCC4)cc32)cc1	4.14%	
CCC(=O)N1CCc2cc(S(=O)(=O)NC(C(=O)Nc3ccc(C(C)=O)cc3)C(C)C)ccc21 (stereo unspecified)	-5.8%	
CCN(CC)S(=O)(=O)c1ccc2c(c1)c(=O)c(C(=O)N1CCN(c3cccc(Cl)c3)CC1)cn2C	15.1%	
Cc1ccc(S(=O)(=O)n2nc(C)c(S(=O)(=O)N3CCCCCC3)c2C)cc1	-10.4%	
O=C(COC(=O)/C(=C/c1cccs1)c1cccs1)NCc1ccccc1Cl	3.79%	
Cc1ccc(N=C2NC(=O)/C(=C/C=C/c3ccco3)S2)cc1C	-3.89%	
O=S(=O)(c1ccc(Cl)cc1)c1nnn2c1nc(NC1CCCC1)c1sccc12	1.8%	
CC(=O)c1c(O)c(C)c(O)c(Cc2c(O)c3c(c(C(=O)/C=C\c4ccccc4)c2O)OC(C)(C)C=C3)c1O	23.6%	
Cc1ccc(-c2nc3ccccn3c2Nc2c(C)cccc2C)o1	0.509%	
COc1ccc(F)cc1S(=O)(=O)Nc1ccc2c(c1)OCO2	9.18%	
CN(C)c1ccc(-n2cccc2/C=N/n2cnnc2)cc1	-10.4%	
CCOC(=O)c1c(NC(=S)Nc2ccccc2C)sc2c1CCC2	-25.8%	
Oc1c(C(c2ccc(F)cc2)N2CCN(Cc3ccccc3)CC2)sc2nc(-c3ccco3)nn12 (stereo unspecified)	1.08%	
Cc1cccc(NC(=O)Cn2c(=O)n(CCC(C)C)c(=O)c3cccnc32)c1	-11.5%	
CCCc1nc(NCc2ccc3c(c2)OCO3)c2nnn(Cc3ccccc3Cl)c2n1		7.94 µM (active)
CN1CCN(c2ccc(S(=O)(=O)Nc3ccccc3)cc2[N+](=O)[O-])CC1	-3.45%	
Cc1ccccc1NC(=O)c1ccc(COc2ccc3c(C)cc(=O)oc3c2)cc1		10 µM (active)
CCOc1ccc(NC(=O)Cn2c(C)ccc(C#N)c2=O)cc1	-12.5%	
